Holding throughout (assay): yeast three-hybrid, YBZ-1, SC-Leu-His + 0.5 mM 3-AT, 4 days
What all share (settings): tags: N-Gal4 AD-HA kept; label: inside an RPR1-promoter hybrid RNA with tandem MS2 sites; ssRNA

One experiment has as its target T1, PUM1 PUF domain R6-AYE (Homo sapiens, UniProt Q14671 828-1176, N1043A;Q1047E).
T1 sequence: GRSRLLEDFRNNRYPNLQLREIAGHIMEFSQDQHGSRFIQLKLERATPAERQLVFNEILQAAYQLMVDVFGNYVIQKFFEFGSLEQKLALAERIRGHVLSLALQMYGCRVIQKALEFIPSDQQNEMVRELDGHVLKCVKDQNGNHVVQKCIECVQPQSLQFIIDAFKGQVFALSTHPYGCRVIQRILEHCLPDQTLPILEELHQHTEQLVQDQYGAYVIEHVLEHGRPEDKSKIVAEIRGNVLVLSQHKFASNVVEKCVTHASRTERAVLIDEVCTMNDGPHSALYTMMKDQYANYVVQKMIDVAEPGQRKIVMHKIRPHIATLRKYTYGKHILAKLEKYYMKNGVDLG
The method, boiled down: (§1)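 The interaction score is the log change in how often each variant appears, from input to selection. Frequencies came from PCR-amplified, Illumina-sequenced repeat regions of Pumilio-1 PUF domain libraries grown in strain YBZ-1 (LexA–MS2 coat fusion, HIS3 reporter) alongside matching RNA elements. Input plates were SC-Leu and selection plates were SC-Leu-His + 0.5 mM 3-AT, each for four days, and the log2 calculation used a pseudocount of 1 where a variant was absent.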

Another experiment addresses T2, PUM1 PUF domain R6-NWI (Homo sapiens, UniProt Q14671 828-1176, Y1044W;Q1047I).
T2 sequence: T1 sequence with A216N, Y217W, E220I
The method, boiled down: as §1

The next experiment deals with PUM1 PUF domain R5-FRI (Homo sapiens, UniProt Q14671 828-1176, C1007F;Q1011I). The method, boiled down: as §1
The next experiment has as its target PUM1 PUF domain R8-NWG (Homo sapiens, UniProt Q14671 828-1176, Y1123W;Q1126G). The essentials: as §1
Another experiment concerns the target PUM1 PUF domain R3-VHP (Homo sapiens, UniProt Q14671 828-1176, C935V;R936H;Q939P). The essentials: as §1
The target of the next experiment is PUM1 PUF domain R2-LWE (Homo sapiens, UniProt Q14671 828-1176, N899L;Y900W;Q903E). The essentials:
as §1

In the next experiment the target is PUM1 PUF domain R3-SRV (Homo sapiens, UniProt Q14671 828-1176, C935S;Q939V). The method, boiled down: as §1
A further experiment addresses PUM1 PUF domain R5-RQP (Homo sapiens, UniProt Q14671 828-1176, C1007R;R1008Q;Q1011P). The method, boiled down:
as §1

A further experiment deals with T3, PUM1 PUF domain R6-GWK (Homo sapiens, UniProt Q14671 828-1176, N1043G;Y1044W;Q1047K).
T3 sequence: T1 sequence with A216G, Y217W, E220K
The essentials: as §1

A further experiment has as its target PUM1 PUF domain R4-MPS (Homo sapiens, UniProt Q14671 828-1176, N971M;H972P;Q975S). The method, boiled down: as §1
The next experiment deals with PUM1 PUF domain R1-KVV (Homo sapiens, UniProt Q14671 828-1176, S863K;R864V;Q867V). The method, boiled down: as §1
A further experiment concerns the target PUM1 PUF domain R4-NYP (Homo sapiens, UniProt Q14671 828-1176, H972Y;Q975P). The essentials:
as §1

In the next experiment the target is PUM1 PUF domain R5-LLR (Homo sapiens, UniProt Q14671 828-1176, C1007L;R1008L;Q1011R). The method, boiled down:
as §1

The target in a further experiment is PUM1 PUF domain R7-EPS (Homo sapiens, UniProt Q14671 828-1176, S1079E;N1080P;E1083S). The essentials:
as §1

Another experiment deals with PUM1 PUF domain R7-TVR (Homo sapiens, UniProt Q14671 828-1176, S1079T;N1080V;E1083R). The essentials: as §1
For another experiment, the target named is PUM1 PUF domain R7-RHP (Homo sapiens, UniProt Q14671 828-1176, S1079R;N1080H;E1083P). The method, boiled down: as §1
The target of the next experiment is PUM1 PUF domain R3-GND (Homo sapiens, UniProt Q14671 828-1176, C935G;R936N;Q939D). The essentials: as §1
Another experiment has as its target PUM1 PUF domain R3-RAM (Homo sapiens, UniProt Q14671 828-1176, C935R;R936A;Q939M). The method, boiled down: as §1
In the next experiment the target is PUM1 PUF domain R5-KSS (Homo sapiens, UniProt Q14671 828-1176, C1007K;R1008S;Q1011S). The essentials: as §1
The target in the next experiment is PUM1 PUF domain R8-RYM (Homo sapiens, UniProt Q14671 828-1176, N1122R;Q1126M). The method, boiled down: as §1

Changes are numbered by the printed parent chain.

Sequence of PUM1 PUF domain R1-KVV (Q14671 828-1176 S863K/R864V/Q867V): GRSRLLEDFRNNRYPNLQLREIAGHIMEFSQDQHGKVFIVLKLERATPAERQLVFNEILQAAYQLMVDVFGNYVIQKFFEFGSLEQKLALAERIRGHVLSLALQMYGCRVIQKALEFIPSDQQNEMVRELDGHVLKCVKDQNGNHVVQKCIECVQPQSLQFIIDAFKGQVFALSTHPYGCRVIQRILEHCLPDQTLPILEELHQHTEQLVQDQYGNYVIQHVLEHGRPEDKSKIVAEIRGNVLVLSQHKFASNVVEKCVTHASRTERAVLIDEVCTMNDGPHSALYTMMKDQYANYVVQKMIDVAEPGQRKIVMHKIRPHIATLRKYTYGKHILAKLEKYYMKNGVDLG

As for “GGCUAGAACUAGUGGAUCCCCCGGCGCCCGGCGGCUCGAGCCCGGGUAAGUGAAAAUAGUCUGCAUGCCGCCGGGCGCCAUGCCUGCAGGUCGACUCUAGAAAACAUG”, the binding signal was 6.06 log2 enrichment (interaction score) with PUM1 PUF domain R6-AYE and 3.09 log2 enrichment (interaction score) with PUM1 PUF domain R6-NWI.

With “GGCUAGAACUAGUGGAUCCCCCGGCGCCCGGCGGCUCGAGCCCGGGUAAGUGUAAAUAGUCUGCAUGCCGCCGGGCGCCAUGCCUGCAGGUCGACUCUAGAAAACAUG”, the binding signal in the experiment with PUM1 PUF domain R5-FRI was 1.55 log2 enrichment (interaction score); with PUM1 PUF domain R8-NWG it was 3.93 log2 enrichment (interaction score); with PUM1 PUF domain R3-VHP, 3.02 log2 enrichment (interaction score); with PUM1 PUF domain R2-LWE it was 4.67 log2 enrichment (interaction score); with PUM1 PUF domain R3-SRV it was 3.25 log2 enrichment (interaction score); with PUM1 PUF domain R5-RQP, 2.21 log2 enrichment (interaction score). Also, the results for the binding signal with PUM1 PUF domain R6-GWK and in the experiment with PUM1 PUF domain R4-MPS were 7.25 log2 enrichment (interaction score) and 4.59 log2 enrichment (interaction score), respectively.

Consider “GGCUAGAACUAGUGGAUCCCCCGGCGCCCGGCGGCUCGAGCCCGGGUAAGUGUAAAUUGUCUGCAUGCCGCCGGGCGCCAUGCCUGCAGGUCGACUCUAGAAAACAUG”, for which, in the experiment with PUM1 PUF domain R1-KVV, the binding signal is 5.82 log2 enrichment (interaction score).

Consider “GGCUAGAACUAGUGGAUCCCCCGGCGCCCGGCGGCUCGAGCCCGGGUAAGUGUACAUAGUCUGCAUGCCGCCGGGCGCCAUGCCUGCAGGUCGACUCUAGAAAACAUG”, for which the binding signal is 2.11 log2 enrichment (interaction score) with PUM1 PUF domain R4-NYP and 2.38 log2 enrichment (interaction score) with PUM1 PUF domain R4-MPS.

With “GGCUAGAACUAGUGGAUCCCCCGGCGCCCGGCGGCUCGAGCCCGGGUAAGUGUAUAUAGUCUGCAUGCCGCCGGGCGCCAUGCCUGCAGGUCGACUCUAGAAAACAUG”, the binding signal with PUM1 PUF domain R4-NYP was 2.54 log2 enrichment (interaction score).

On to “GGCUAGAACUAGUGGAUCCCCCGGCGCCCGGCGGCUCGAGCCCGGGUAAGUGUUAAUAGUCUGCAUGCCGCCGGGCGCCAUGCCUGCAGGUCGACUCUAGAAAACAUG”, for which the binding signal in the experiment with PUM1 PUF domain R5-FRI was 1.47 log2 enrichment (interaction score); in the experiment with PUM1 PUF domain R5-LLR, 2.92 log2 enrichment (interaction score).

“GGCUAGAACUAGUGGAUCCCCCGGCGCCCGGCGGCUCGAGCCCGGGUAAGUGGAAAUAGUCUGCAUGCCGCCGGGCGCCAUGCCUGCAGGUCGACUCUAGAAAACAUG”: in the experiment with PUM1 PUF domain R6-AYE, the binding signal is 3.94 log2 enrichment (interaction score).

“GGCUAGAACUAGUGGAUCCCCCGGCGCCCGGCGGCUCGAGCCCGGGUAAGUUUAAAUAGUCUGCAUGCCGCCGGGCGCCAUGCCUGCAGGUCGACUCUAGAAAACAUG”: the values for the binding signal with PUM1 PUF domain R7-EPS and with PUM1 PUF domain R7-TVR were 5.7 log2 enrichment (interaction score) and 4.91 log2 enrichment (interaction score), respectively.

With “GGCUAGAACUAGUGGAUCCCCCGGCGCCCGGCGGCUCGAGCCCGGGUAAGUGUAAAUGGUCUGCAUGCCGCCGGGCGCCAUGCCUGCAGGUCGACUCUAGAAAACAUG”, the binding signal with PUM1 PUF domain R1-KVV is 1.3 log2 enrichment (interaction score).

Regarding “GGCUAGAACUAGUGGAUCCCCCGGCGCCCGGCGGCUCGAGCCCGGGUAAGUCUAAAUAGUCUGCAUGCCGCCGGGCGCCAUGCCUGCAGGUCGACUCUAGAAAACAUG”, the binding signal in the experiment with PUM1 PUF domain R7-RHP is 4.29 log2 enrichment (interaction score); in the experiment with PUM1 PUF domain R7-EPS, 1.4 log2 enrichment (interaction score).

With “GGCUAGAACUAGUGGAUCCCCCGGCGCCCGGCGGCUCGAGCCCGGGUAAGUGUAAAGAGUCUGCAUGCCGCCGGGCGCCAUGCCUGCAGGUCGACUCUAGAAAACAUG”, the binding signal with PUM1 PUF domain R2-LWE was 6.63 log2 enrichment (interaction score).

For the sequence “GGCUAGAACUAGUGGAUCCCCCGGCGCCCGGCGGCUCGAGCCCGGGUAAGUGUAAAAAGUCUGCAUGCCGCCGGGCGCCAUGCCUGCAGGUCGACUCUAGAAAACAUG”, in the experiment with PUM1 PUF domain R2-LWE, the binding signal was 7.67 log2 enrichment (interaction score).

As for “GGCUAGAACUAGUGGAUCCCCCGGCGCCCGGCGGCUCGAGCCCGGGUAAGUGUAAGUAGUCUGCAUGCCGCCGGGCGCCAUGCCUGCAGGUCGACUCUAGAAAACAUG”, the binding signal with PUM1 PUF domain R3-SRV was 1.79 log2 enrichment (interaction score); with PUM1 PUF domain R3-GND, 3.15 log2 enrichment (interaction score).

As for “GGCUAGAACUAGUGGAUCCCCCGGCGCCCGGCGGCUCGAGCCCGGGUAAGUGUAAUUAGUCUGCAUGCCGCCGGGCGCCAUGCCUGCAGGUCGACUCUAGAAAACAUG”, the binding signal with PUM1 PUF domain R3-SRV is 2.15 log2 enrichment (interaction score); with PUM1 PUF domain R3-RAM, 2.45 log2 enrichment (interaction score).

For “GGCUAGAACUAGUGGAUCCCCCGGCGCCCGGCGGCUCGAGCCCGGGUAAGUGUCAAUAGUCUGCAUGCCGCCGGGCGCCAUGCCUGCAGGUCGACUCUAGAAAACAUG”, the binding signal in the experiment with PUM1 PUF domain R5-FRI is 2.41 log2 enrichment (interaction score); with PUM1 PUF domain R5-RQP, 4.91 log2 enrichment (interaction score); with PUM1 PUF domain R5-KSS it was 3.4 log2 enrichment (interaction score).

Consider “GGCUAGAACUAGUGGAUCCCCCGGCGCCCGGCGGCUCGAGCCCGGGUAAGCGUAAAUAGUCUGCAUGCCGCCGGGCGCCAUGCCUGCAGGUCGACUCUAGAAAACAUG”, for which, in the experiment with PUM1 PUF domain R8-RYM, the binding signal is 4.93 log2 enrichment (interaction score).

Consider “GGCUAGAACUAGUGGAUCCCCCGGCGCCCGGCGGCUCGAGCCCGGGUAAGUGUAAAUCGUCUGCAUGCCGCCGGGCGCCAUGCCUGCAGGUCGACUCUAGAAAACAUG”, for which the binding signal with PUM1 PUF domain R1-KVV was 5.35 log2 enrichment (interaction score).

(Values after PMC8384837, “Expanding the binding specificity for RNA recognition by a PUF domain”.)
